Measurements published in PubChem BioAssay AID1159580 (chemical genetic matrix, 2015).
About 2,000 (36%) of roughly 5,500 compounds were called active. Roughly 18% stayed inconclusive and do not appear here. Cut-off read from the data, not from the text of the source: active = normalized growth mostly below about 0.91 (no sharp cut-off); inconclusive = no clear call, values can overlap the other calls; inactive = mostly above about 0.92. This is one part of the list.

Experiment: chemical genetic growth profiling, strain panel (AID 1159580);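 note: tested at 20 µM; growth read once vehicle control cultures reached saturation at 30 °C; 1 = growth at the plate median or of vehicle wells; lower values mean less growth of the strain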
Settings: S. cerevisiae deletion strains, growth OD

Measured: normalized growth

CC(=O)O[C@@H]1CC2C(C)(C)[C@H](O)C=C[C@]2(C)C2CC[C@@]3(C)[C@H](c4ccoc4)OC(=O)C4OC43[C@@]21C (stereo not given in full)
inactive: locus YAL021C, strain ccr4, stronger effect = lower value 1.02 | locus YAL026C, strain drs2, stronger effect = lower value 1.03 | locus YAL030W, strain snc1, stronger effect = lower value 1.01 | locus YBL061C, strain skt5, stronger effect = lower value 1.02 | locus YBR009C, strain hhf1, stronger effect = lower value 1.02 | locus YBR023C, strain chs3, stronger effect = lower value 1.03 | locus YBR171W, strain sec66, stronger effect = lower value 1.01 | locus YBR231C, strain swc5, stronger effect = lower value 1.02 | locus YBR279W, strain paf1, stronger effect = lower value 1.02 | locus YCL011C, strain gbp2, stronger effect = lower value 1.02 | locus YCL016C, strain dcc1, stronger effect = lower value 1.02 | locus YCL061C, strain MRC1, stronger effect = lower value 1.01 | locus YCL069W, strain vba3, stronger effect = lower value 1.02 | locus YCR088W, strain abp1, stronger effect = lower value 1.02 | locus YDL005C, strain med2, stronger effect = lower value 1.01 | locus YDL040C, strain nat1, stronger effect = lower value 1.02 | locus YDR001C, strain nth1, stronger effect = lower value 1.01 | locus YDR069C, strain doa4, stronger effect = lower value 1.04 | locus YDR137W, strain rgp1, stronger effect = lower value 1.03 | locus YDR159W, strain sac3, stronger effect = lower value 1.03 | locus YDR195W, strain ref2 1.06 | locus YDR297W, strain sur2, stronger effect = lower value 1.01 | locus YDR334W, strain swr1, stronger effect = lower value 1.02 | locus YDR335W, strain msn5, stronger effect = lower value 1.02 | locus YDR392W, strain spt3, stronger effect = lower value 0.963 | locus YEL003W, strain gim4, stronger effect = lower value 1.02 | locus YEL037C, strain rad23, stronger effect = lower value 1.02 | locus YEL061C, strain CIN8 (second series), stronger effect = lower value 1.01 | locus YER015W, strain faa2, stronger effect = lower value 1.02 | locus YER016W, strain bim1, stronger effect = lower value 1.02 | locus YER111C, strain swi4, stronger effect = lower value 1.02 | locus YER155C, strain BEM2 (second series), stronger effect = lower value 1.03 | locus YFR010W, strain ubp6, stronger effect = lower value 1.03 | locus YGL167C, strain pmr1, stronger effect = lower value 1.02 | locus YGL173C, strain kem1, stronger effect = lower value 1.02 | locus YGL227W, strain vid30, stronger effect = lower value 1.02 | locus YGL240W, strain doc1, stronger effect = lower value 1.02 | locus YGL253W, strain hxk2, stronger effect = lower value 1.01 | locus YHR013C, strain ard1, stronger effect = lower value 1.04 | locus YHR027C, strain rpn1, stronger effect = lower value 1.02 | locus YHR030C, strain SLT2, stronger effect = lower value 0.999 | locus YHR079C, strain IRE1, stronger effect = lower value 0.99 | locus YHR142W, strain chs7, stronger effect = lower value 1.02 | locus YJL092W, strain hpr5, stronger effect = lower value 1.02 | locus YJL095W, strain BCK1 (second series), stronger effect = lower value 1.02 | locus YJL095W, strain BCK1, stronger effect = lower value 1 | locus YJL115W, strain asf1, stronger effect = lower value 1.02 | locus YJL129C, strain trk1, stronger effect = lower value 1.04 | locus YJL154C, strain vps35, stronger effect = lower value 1.01 | locus YJL164C, strain tpk1, stronger effect = lower value 0.998 | locus YJL166W, strain qcr8, stronger effect = lower value 1.01 | locus YJL187C, strain SWE1, stronger effect = lower value 1.01 | locus YJR066W, strain TOR1, stronger effect = lower value 0.963 | locus YKL160W, strain elf1, stronger effect = lower value 1.01 | locus YKR026C, strain gcn3, stronger effect = lower value 0.998 | locus YKR091W, strain srl3, stronger effect = lower value 1.02 | locus YLL001W, strain dnm1, stronger effect = lower value 1.01 | locus YLL026W, stronger effect = lower value 1.02 | locus YLL041C, strain sdh2, stronger effect = lower value 1.01 | locus YLR027C, strain aat2, stronger effect = lower value 1.01 | locus YLR113W, strain HOG1, stronger effect = lower value 0.95 | locus YLR221C, strain rsa3, stronger effect = lower value 1.01 | locus YLR258W, strain gsy2, stronger effect = lower value 1.02 | locus YLR262C, strain YPT6 (second series), stronger effect = lower value 1.02 | locus YLR320W, strain mms22, stronger effect = lower value 1.01 | locus YLR342W, strain FKS1, stronger effect = lower value 1.03 | locus YLR357W, strain rsc2, stronger effect = lower value 1.03 | locus YLR370C, strain arc18, stronger effect = lower value 1.02 | locus YLR384C, strain iki3, stronger effect = lower value 1.02 | locus YML120C, strain ndi1, stronger effect = lower value 1.02 | locus YMR058W, strain fet3, stronger effect = lower value 1.02 | locus YMR125W, strain sto1, stronger effect = lower value 1.03 | locus YMR129W, stronger effect = lower value 1.01 | locus YMR205C, strain PFK2, stronger effect = lower value 1.02 | locus YMR231W, strain pep5, stronger effect = lower value 1.02 | locus YNL071W, strain lat1, stronger effect = lower value 1.02 | locus YNL183C, strain NPR1, stronger effect = lower value 0.955 | locus YNL209W, strain ssb2, stronger effect = lower value 1.02 | locus YNL248C, strain rpa49, stronger effect = lower value 1.01 | locus YNL322C, strain KRE1 (second series), stronger effect = lower value 1.02 | locus YNR049C, strain mso1, stronger effect = lower value 1.02 | locus YOR001W, strain rrp6, stronger effect = lower value 1.01 | locus YOR070C, strain gyp1, stronger effect = lower value 1.02 | locus YOR080W, strain dia2, stronger effect = lower value 1.03 | locus YOR083W, strain WHI5, stronger effect = lower value 1 | locus YOR106W, strain vam3, stronger effect = lower value 1.01 | locus YOR231W, strain MKK1, stronger effect = lower value 0.945 | locus YOR265W, strain rbl2, stronger effect = lower value 1.02 | locus YOR270C, strain vph1, stronger effect = lower value 1.04 | locus YOR290C, strain snf2, stronger effect = lower value 0.982 | locus YPL051W, strain arl3, stronger effect = lower value 1 | locus YPL078C, strain atp4, stronger effect = lower value 1.01 | locus YPL106C, strain sse1, stronger effect = lower value 1.04 | locus YPL240C, strain hsp82, stronger effect = lower value 1.02 | locus YPL256C, strain CLN2, stronger effect = lower value 0.962
